Reference: PubChem BioAssay AID1159580 (chemical genetic matrix, 2015)
Values joined by “and” are separate entries in the source; they are usually repeats but may differ in a detail not shown here. Equal values may be shown once. Among all 5,500 compounds or so, about 2,000 (36%) were called active. Another 18% or so got no clear call; they are omitted. Cut-off read from the data, not from the text of the source: active = normalized growth mostly below about 0.91 (no sharp cut-off); inconclusive = no clear call, values can overlap the other calls; inactive = mostly above about 0.92. The list shows a part of the results.

Experiment: chemical genetic growth profiling, strain panel (AID 1159580);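 note: tested at 20 µM; growth read once vehicle control cultures reached saturation at 30 °C; 1 = growth at the plate median or of vehicle wells; lower values mean less growth of the strain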
Conditions: S. cerevisiae deletion strains, growth OD

Measured: normalized growth

NC[C@H]1O[C@H](O[C@H]2C(O[C@@H]3O[C@H](CO)[C@@H](O)[C@H]3O)[C@@H](O)[C@H](N)C[C@@H]2N)[C@H](N)[C@@H](O)[C@@H]1O (some centres not stated)
inactive: locus YAL013W, strain DEP1, active compounds read low 1 | locus YAL021C, strain ccr4, active compounds read low 1.02 | locus YAL026C, strain drs2, active compounds read low 0.998 | locus YAL030W, strain snc1, active compounds read low 0.994 | locus YBL061C, strain skt5, active compounds read low 0.997 | locus YBR009C, strain hhf1, active compounds read low 0.975 | locus YBR021W, strain FUR4, active compounds read low 0.969 | locus YBR023C, strain chs3, active compounds read low 0.995 | locus YBR171W, strain sec66, active compounds read low 0.992 | locus YBR229C, strain ROT2, active compounds read low 0.99 | locus YBR231C, strain swc5, active compounds read low 0.998 | locus YBR279W, strain paf1, active compounds read low 0.999 | locus YCL011C, strain gbp2, active compounds read low 1 | locus YCL016C, strain dcc1, active compounds read low 0.996 | locus YCL029C, strain bik1, active compounds read low 0.987 | locus YCL061C, strain MRC1, active compounds read low 0.989 | locus YCL069W, strain vba3, active compounds read low 0.997 | locus YCR088W, strain abp1, active compounds read low 0.998 | locus YDL005C, strain med2, active compounds read low 1.01 | locus YDL035C, strain GPR1, active compounds read low 1.01 | locus YDL040C, strain nat1, active compounds read low 0.983 | locus YDL074C, strain BRE1, active compounds read low 0.985 | locus YDL101C, strain DUN1, active compounds read low 0.987 | locus YDL134C, strain PPH21, active compounds read low 0.988 | locus YDL185W, strain tfp1, active compounds read low 0.983 | locus YDL192W, strain arf1, active compounds read low 0.996 | locus YDR001C, strain nth1, active compounds read low 0.989 | locus YDR069C, strain doa4, active compounds read low 0.99 | locus YDR101C, strain arx1, active compounds read low 0.972 | locus YDR137W, strain rgp1, active compounds read low 1.02 | locus YDR150W, strain NUM1, active compounds read low 1 | locus YDR159W, strain sac3, active compounds read low 0.982 | locus YDR162C, strain NBP2, active compounds read low 1 | locus YDR195W, strain ref2 0.939 | locus YDR297W, strain sur2, active compounds read low 0.99 | locus YDR318W, strain mcm21, active compounds read low 0.996 | locus YDR334W, strain swr1, active compounds read low 0.997 | locus YDR335W, strain msn5, active compounds read low 0.994 | locus YDR388W, active compounds read low 0.992 | locus YDR392W, strain spt3, active compounds read low 0.918 | locus YDR502C, strain sam2, active compounds read low 0.998 | locus YEL003W, strain gim4, active compounds read low 1 | locus YEL037C, strain rad23, active compounds read low 0.995 | locus YEL061C, strain CIN8 (second series), active compounds read low 0.991 | locus YEL061C, strain CIN8, active compounds read low 0.999 | locus YER015W, strain faa2, active compounds read low 0.998 | locus YER016W, strain bim1, active compounds read low 0.993 | locus YER110C, active compounds read low 0.993 | locus YER111C, strain swi4, active compounds read low 0.977 | locus YER155C, strain BEM2 (second series), active compounds read low 0.974 | locus YER155C, strain BEM2, active compounds read low 0.957 | locus YER167W, strain BCK2, active compounds read low 1 | locus YFR010W, strain ubp6, active compounds read low 0.999 | locus YGL078C, strain dbp3, active compounds read low 0.988 | locus YGL086W, strain mad1, active compounds read low 0.994 | locus YGL167C, strain pmr1, active compounds read low 0.992 | locus YGL173C, strain kem1, active compounds read low 1 | locus YGL227W, strain vid30, active compounds read low 0.989 | locus YGL240W, strain doc1, active compounds read low 0.991 | locus YGL248W, strain PDE1, active compounds read low 0.994 | locus YGL253W, strain hxk2, active compounds read low 0.985 | locus YGR078C, strain PAC10, active compounds read low 0.994 | locus YGR135W, strain pre9, active compounds read low 0.985 | locus YGR229C, strain SMI1, active compounds read low 1.03 | locus YGR252W, strain gcn5, active compounds read low 1.08 | locus YHR013C, strain ard1, active compounds read low 0.976 | locus YHR027C, strain rpn1, active compounds read low 1 | locus YHR030C, strain SLT2, active compounds read low 0.994 and 0.986 | locus YHR079C, strain IRE1 (second series), active compounds read low 0.983 | locus YHR079C, strain IRE1, active compounds read low 0.993 | locus YHR094C, strain hxt1, active compounds read low 0.99 | locus YHR129C, strain ARP1, active compounds read low 0.986 | locus YHR142W, strain chs7, active compounds read low 1.01 | locus YHR200W, strain rpn10, active compounds read low 0.989 | locus YIL066C, strain RNR3, active compounds read low 0.991 | locus YIL073C, strain SPO22, active compounds read low 1.01 | locus YIL125W, strain kgd1, active compounds read low 1 | locus YIR030C, strain dcg1, active compounds read low 0.988 | locus YJL092W, strain hpr5, active compounds read low 0.994 | locus YJL095W, strain BCK1 (second series), active compounds read low 0.995 | locus YJL095W, strain BCK1, active compounds read low 0.984 and 1.02 | locus YJL115W, strain asf1, active compounds read low 0.995 | locus YJL129C, strain trk1, active compounds read low 1 | locus YJL134W, strain LCB3, active compounds read low 0.992 | locus YJL154C, strain vps35, active compounds read low 0.986 | locus YJL164C, strain tpk1, active compounds read low 1 | locus YJL166W, strain qcr8, active compounds read low 1.01 | locus YJL168C, strain set2, active compounds read low 0.986 | locus YJL187C, strain SWE1 (second series), active compounds read low 0.991 | locus YJL187C, strain SWE1, active compounds read low 0.997 | locus YJR043C, strain POL32, active compounds read low 0.994 | locus YJR066W, strain TOR1, active compounds read low 0.93
